From PubChem
FMDV antiviral: antivirals against foot and mouth disease virus; FMDV antiviral cell-based qHTS; 1.2% of 410,000 active; AID 1159524; Potency, µM (top dose mostly 57.9 µM), without a hit: top-dose activity change, negative = inhibition, most hits filed as inhibitors; calls by dose curve; tested in HEK293T cells; further: read-out not given here; nearly all actives have a fitted effect of over 45% in size
Sm TGR inh: blocks Schistosoma mansoni thioredoxin glutathione reductase. Q962Y6. purified TGR, DTNB reduction, TNB absorbance 405 nm. Potency, µM (doses to about 114 µM), without a hit: at the top dose activity change, negative = inhibition, most hits filed as inhibitors. 3% of 360,000 active. AID 485364; further: nearly all actives have a fitted effect of over 60% in size
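TGR 20 nM + NADPH 100 uM (dispensed conc.), cpd preinc 15 min RT; start with NADPH (500 uM addition) then DTNB (15 mM addition). Kinetic TNB absorbance, 405 nm filter. Four-parameter Hill fit across titration.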
RE007 growth inh: less growth of the S. pombe RE007 Vpr strain; S. pombe RE007 Vpr strain, BacTiter-Glo ATP luminescence, 24 h; Potency, µM (highest dose often 92.2 µM), without a hit: top-dose activity change, negative = less growth, hits mostly inhibitors; 0.21% of 360,000 active; active means well fitted falling curve with a large enough effect; inconclusive means small, poorly fitted or top-dose-only effect; inactive means no such curve, though single readings can be large or run the other way; further: nearly all actives have a fitted effect of over 50% in size
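Fission yeast RE007 carrying one integrated HIV-1 vpr copy, seeded at OD 0.01 in PMG+AL medium with 23 nL pinned compound. Grown 24 h at 30 degrees; viability read by BacTiter-Glo luminescence after 5 min.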
Marburg entry inh: Marburg virus entry inhibition; Marburg virus pseudotyped entry inhibition, cell reporter; Potency, µM (highest dose often 37.8 µM), for inactives: at the highest dose activity change, negative = inhibition, most hits filed as inhibitors; 1.8% of 300,000 active; AID 540276; calls by dose curve; tested in HEK293 cells
HCV inh: blocks hepatitis C virus | Huh7.5.1 HCVcc-Cre infection, luciferase reporter, 44 h | Potency, µM (doses to about 41.8 µM), for inactives: at the highest dose activity change, negative = inhibition, actives largely listed as inhibitors | 3.4% of 340,000 active | AID 651820
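After 44 h co-culture of compound, cells and HCVcc-Cre (~0.5 moi), substrate is added for 15 min at room temperature and luciferase measured over 15 sec. Cells were seeded at 1,000/well and pre-cultured 4 h.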
LASV entry inh: Lassa virus entry inhibition | 1.2% of 300,000 active | Potency, µM (titrated, usually from 37.9 µM), without a hit: at the top dose activity change, negative = inhibition, hits mostly inhibitors | Lassa virus pseudotype entry inhibition, cell reporter; calls by dose curve; tested in HEK293 cells; further: nearly all actives have a fitted effect of over 50% in size
Numbers without * were called inactive; ? = inconclusive; . = no result given; [ ] = remark or other dose. An excerpt weighted towards active compounds, which were near 7.2% of everything screened. Unless noted, the call rests on the fitted dose curve; in most records, active means well fitted curve in the direction sought with a large enough effect; inconclusive means small, poorly fitted or top-dose-only effect, or another doubt; inactive means no such curve, though single readings can be large; an effect the other way counts as inactive or inconclusive. On the % scale 0 is the no-effect control and ±100 the full control effect; potency means the concentration at half of the fitted maximal effect.

SMILES	FMDV antiviral	Sm TGR inh	RE007 growth inh	Marburg entry inh	HCV inh	LASV entry inh
Cc1csc(NC(=O)CCS(=O)(=O)c2ccc(Br)cc2)n1	-17%	3.5µM*	-13%	-22%[46.1 µM]	-6%	17%
COc1ccc([C@H]2CC(=O)C=C(c3ccccc3)C2)cc1OC	-22%	-2%	16%	.	?	.
CC12C=C(C=CCCc3ccco3)C(C)(C1)[C@H](CCc1ccco1)CC2=O (some centres not stated)	.	.	.	29%[14.2 µM]	.	.
COc1ccc(C2c3c(nc[nH]c3=O)Oc3nc[nH]c(=O)c32)cc1	.	-8%	.	.	.	.
O=C(Cn1ncc2c1-c1ccccc1OC2)N1CCN(c2ccccc2F)CC1	?	-13%	.	3%[46.1 µM]	.	.
Cc1ccc(S(=O)(=O)N(Cc2ccccc2)c2ccccc2C(=O)Nc2ccccc2C(=O)NCc2ccco2)cc1	13%	-4%	-2%	16µM*	8%	-3%
COc1ccc(CN(C(=O)/C=C/c2ccco2)C2CCS(=O)(=O)C2)cc1 (configuration not stated)	10%	2µM*	2%	?	-5%	16%
C=CCn1c(SCC(=O)NC2CCCC2)nc2scc(-c3ccco3)c2c1=O	-29%	11µM*	9%	-1%[46.1 µM]	?	-4%
O=c1c2ccccc2nc(/C=C/c2ccc([N+](=O)[O-])o2)n1-c1ccc(O)cc1	?	?	1%	3.2µM*	?	?
CCOC(=O)c1sc(NC(=O)CCN2CCN(C)CC2)c(C(=O)OCC)c1C	-20%	-10%[57.1 µM]	-2%	0%	14µM*	11µM*
O=C1C=C(N2CC2)c2ccccc2C1=O	?	.	-25%	.	.	.
O=C(NC1CCCCCC1)c1cccc(N2CCCC2=O)c1	12%	1%	-2%	?	25µM*	-25%
COc1cccc(-c2nc(NCC3CCCO3)c3ccccc3n2)c1O (configuration not stated)	18µM*	-11%	22%	?	?	?
CCOC(=O)c1c(SCCN2CCCC2)n(-c2ccccc2)c(=S)n(-c2ccccc2)c1=O	20µM*	.	7%	?	?	?
O=C(Nc1nc(-c2ccccc2)cs1)c1cccc([N+](=O)[O-])c1	-18%	13%	6%	-19%	13µM*	9%
COc1ccc(-n2c(C)cc(/C=C3/SC(=S)N(C)C3=O)c2C)cc1	11%	-11%	-3%	?	12%	4%
COc1ccc(C2=CC(=O)C[C@H](c3ccc(OC)cc3)C2)cc1	28%	-1%	-4%	.	?	.
O=C1/C(=C\c2ccco2)CCC/C1=C\c1ccco1	10%	1.4µM*	8%	?	?	?
Cc1cccc(NC(=O)c2ccc(N3C(=O)C4C5C=CC(C6CC56)C4C3=O)cc2)c1 (configuration not stated)	25µM*	0%	14%	.	?	.
Oc1ccc(C[C@H]2CNC(=S)N2CC2CCCN2C[C@H](Cc2ccc(O)cc2)N2C[C@H](Cc3ccccc3)N(CCc3ccccc3)C2=S)cc1 (some centres not stated)	-7%	.	-15%	.	4.5µM*	.
CCOc1ccc(C(C)=O)cc1CSc1nnc(-c2cccs2)n1CC1CCCO1 (configuration not stated)	9%	20µM*	5%	1%[46.1 µM]	-24%	0%
O=C(c1ccc(S(=O)(=O)c2ccc(F)cc2)c([N+](=O)[O-])c1)N1CCCCCC1	13µM*	?	0%	?	?	?
Cc1ccccc1C(=O)Nc1nnc(SCc2cc(=O)c3c(C)ccc(C)c3[nH]2)s1	?	15%	.	.	.	-15%[46.1 µM]
Cc1ccc(-n2nc(C(=O)N3CCN(c4cccc(C(F)(F)F)c4)CC3)c3c4ccccc4n(C)c3c2=O)cc1	-19%	28%	.	-2%[46.1 µM]	.	1%[46.1 µM]
Cc1cc2c(cc1C)N(C(=O)CCl)CC(=O)N2	40µM*	.	-23%	.	.	.
SMILES	FMDV antiviral	Sm TGR inh	RE007 growth inh	Marburg entry inh	HCV inh	LASV entry inh
COC(=O)c1c(NC(=O)CCCOc2cccc(C)c2)sc2c1C(C(=O)OC)CC2 (configuration not stated)	?	-8%	.	.	.	-8%[46.1 µM]
CCOc1ccc(/C=C/C2=CC(C)(C)NC(=S)N2)cc1	-10%	8.9µM*	-17%	12%[46.1 µM]	?	-11%
CCCn1c2ccccc2c2cnn(CC(=O)N3CCN(c4ccccc4F)CC3)c(=O)c21	-16%	5%	.	.	.	3%[46.1 µM]
CCCc1[nH]nc2c1C(c1ccc(OCCN3CCOCC3)c(OC)c1)C(C#N)=C(N)O2 (configuration not stated)	-29%	0%	-5%	0%	13%	?
CCCCOc1cc(NCc2ccccc2)c2ncn(C(C)C)c2c1	-24%	.	-9%	.	11µM*	.
O=C1c2ccc3c4c(ccc(c24)C(=O)N1CCCCO)C(=O)N(CCCCO)C3=O	?	-11%	-4%	.	7.1µM*	.
O=C(CC1C(=O)NCCN1Cc1cccc(F)c1)NC1CCCCC1 (configuration not stated)	8%	35µM*	3%	-9%	25%	0%
N#CC(C#N)=C/C(C#N)=C(/N)N1CCN(c2ccc(Cl)cc2)CC1	18µM*	0%	10%	-19%	11%	9%
CCc1cccc(C)c1NC(=O)CCCn1c(C)c2cnn(-c3ccccc3)c(=O)c2c1C	-23%	?	.	?	.	12%[46.1 µM]
COc1ccc(OCC(=O)N/N=C/C(C)=C/c2ccco2)c(Br)c1	33%	40µM*	-10%	-15%[46.1 µM]	?	?
COc1ccc(C(NC(=O)c2ccco2)c2ccc(OC)c(OC)c2)cc1OC	-16%	-11%	14%	5%	16%	?
Cc1cccc(C(=O)NC2CCN(C(=O)Nc3ccccc3C)CC2)c1	-16%	14%	10%	.	24%	.
COc1ccc(C(=O)/C=C/C(=O)N(CC(=O)NC2CCCCC2)CC2CCCO2)c(O)c1 (configuration not stated)	7.9µM*	1.3µM*	-2%	.	?	.
CC1CCCCN1c1nc(-c2ccncc2)nc2ccccc12 (configuration not stated)	0%	4%	5%	?	10µM*	-10%
